# Activity calls are given as the source filed them. Rule for the calls: active = hit-call score of the fitted dose curve at least 0.9, where 1 is the maximum; inactive = score below 0.9.
# Experiment: CCTE_Padilla_ZF_Score.Craniofacial: CCTE's 144 Hour Post-fertilization zebrafish Assay Score for Craniofacial Malformation, Padilla Lab (AID 2284405)
# Method in brief: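 Craniofacial defects were scored at 6 dpf by two blinded observers using stereomicroscopy. Exposure of wild-type embryos began at 6–8 hpf in sealed wells of 10% Hanks' solution at 26C, with chemical removed by rinsing at 5 dpf.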
Structure (SMILES),outcome,AC50
OCC(F)(F)OC(F)(F)C(F)(F)OC(F)(F)C(F)(F)OC(F)(F)CO,inactive,–
OCC(F)(F)OC(F)(F)C(F)(F)OC(F)(F)C(F)(F)OC(F)(F)F,–,20.2 µM (active)
FC(F)(F)C(F)(C(F)(F)F)C(F)(F)C(F)(F)CC1CO1 (centres undefined),inactive,–
O=C(O)C(F)(F)C(F)(F)C(=O)O,inactive,–
NC(=O)C(F)(F)C(F)(F)F,inactive,–
COC(=O)C(F)(F)C(F)(F)OC(F)(C(F)(F)F)C(F)(F)OC(F)=C(F)F (centres undefined),inactive,–
O=S(=O)(F)C(F)(F)C(F)(F)C(F)(F)C(F)(F)C(F)(F)C(F)(F)C(F)(F)C(F)(F)F,inactive,–
O=C(O)C(F)(F)OC(F)(F)C(F)(F)OC(F)(F)F,inactive,–
O=C(O)C=CC(F)(C(F)(F)F)C(F)(F)F,inactive,–
CC(O)C(F)(F)C(F)(F)F (centres undefined),inactive,–
O=C(O)C(F)(F)OC(F)(F)C(F)(F)OC(F)(F)C(=O)O,inactive,–
OCC(F)(F)OC(F)(F)C(F)(F)OC(F)(F)CO,inactive,–
O=C(O)C(F)(OC(F)(F)C(F)(F)C(F)(F)F)C(F)(F)F (centres undefined),inactive,–
C=CC(=O)OCC(F)(F)C(F)F,inactive,–

# — PubChem BioAssay (EPA / NIEHS)
